Measurements taken from PubChem BioAssay (NCI).
Where “and” joins values, the source holds several entries; their conditions need not be identical. Identical values can stand only once. About 83,000 compounds went through this panel and 20% of them were active in at least one assay; those are over-represented in the sample as a whole.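 Testing used 96-well plates and a 48-hour single-concentration exposure. Example: -40 means 40% of the starting cells died.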 Calls of active or inactive are those of the source. How the source made its calls: active means growth percent below 10; inactive means the rest.

What follows are compounds tested on MDA-MB-468 breast (assay: NCI-60 one-dose screen, 48 h (100 = growth as untreated, 0 = no growth, -100 = all killed)). Details: 10 µM unless noted.

Structure (SMILES)	growth
N#Cc1cccc(CN2CCC3=C(C2)C(=O)N(Cc2ccc(Cl)cc2)C2=NCCCN23)c1	-16.1% (active)
CCN(CC)CCC(C(=O)O)(c1ccccc1)c1ccccc1	120% (inactive)
NC(=O)/C=C/C(=O)c1c(Cl)cccc1Cl	-83.5% (active)
CCCCN1C(=O)/C(=c2\sc3n(c2=O)C2C(NN=3)N(CC)C(=O)N2CC)c2cc(Cl)ccc21 (stereo not given)	56.2% (inactive)
Cn1cnc([N+](=O)[O-])c1S(=O)(=O)Oc1cccc2ccccc12	58.9% (inactive)
C=C1C(=O)O[C@H]2[C@H]1CC/C(COC(=O)C(=O)c1cn(C)c3ccc(OC)cc13)=C\CC[C@@]1(C)O[C@@H]21	-63.6% (active)
Cc1c(NC(=O)CSc2nc3sc4c(c3c(=O)n2-c2ccc(Cl)cc2)CCCC4)c(=O)n(-c2ccccc2)n1C	89.8% (inactive)
NC(=NCCCOc1ccc(Cl)cc1)Nc1ccc(Cl)cc1	-14.9% (active)
COc1ccc(Nc2nc(N)nc3c(=O)[nH]ccc23)cc1	118% (inactive)
CCCn1cnc2c(c1=N)C(c1ccc(OC)cc1)c1sc3c(C)cccc3c1O2 (stereo not given)	50% (inactive)
C=C(C)[C@@H]1CC[C@]2(/C=N/Nc3ccncc3)CC[C@]3(C)[C@H](CC[C@@H]4[C@@]5(C)CCCNC(C)(C)[C@@H]5CC[C@]43C)[C@@H]12	83.7% (inactive)
COc1ccc(-c2nc3cc(Cl)c(Cl)cc3n2CC(=O)N=Nc2c(O)[nH]c3ccc(Cl)cc23)cc1	-40.1% (active)
COC(=O)[C@]1(CCSC)N[C@H](c2cn(-c3ccccc3)nc2C)[C@@H]2C(=O)N(c3ccc(C)cc3)C(=O)[C@@H]21	127% (inactive)
CN1CCN(c2cc3c(cc2F)c(=O)c(C(=O)O)cn3-c2ccc(F)cc2)CC1	110% (inactive)
O=C1NC(=O)[C@@H](c2cn3c4c(cccc24)CCC3)[C@@H]1c1c[nH]c2ccccc12	-0.826% (active)
CCNc1nc2ccc(Nc3ccnc4cc(Cl)ccc34)cc2[nH]1	21.8% (inactive)
CN1CCCCC1CCN1c2ccccc2Sc2ccc(Cl)cc21 (stereo not given)	30.2% (inactive)
CN1C(=O)N(C)C2C1NN=c1s/c(=C\c3ccc(C(F)(F)F)cc3)c(=O)n12 (stereo not given)	-2.71% (active)
COc1ccc(NC(=O)c2sc3nc(C)c(C(C)=O)cc3c2N)cc1	91.8% (inactive)
COc1nccnn1	82.9% (inactive)

Structure (SMILES)	growth
CCNC(=O)Oc1ccc(/C(=C(/CC)Cc2ccccc2)c2ccc(OCCN3CCOCC3)cc2)cc1	46.1% (inactive)
NS(=O)(=O)c1ccc(C(=O)N/N=C(\CS(=O)(=O)c2ccccc2)c2cc3cc(Br)ccc3o2)cc1	78.9% (inactive)
Cc1ccc(N)cc1CN1C(=O)c2ccccc2C1=O	107% (inactive)
CCC(=O)Sc1ccccc1C(=O)Nc1ccc(Cl)cc1	27% (inactive)
COc1cc(-c2cc(/C=C3\CCCCC3=O)[nH]n2)cc(OC)c1OC	85.2% (inactive)
COC(=O)/C=C/c1cc(O)c2c(c1)C(C(=O)OC)C(c1ccc(O)c(O)c1)O2 (stereo not given)	27.3% (inactive) and 17.6% (inactive)
Cc1nc(N=C(N)N)nc2ccc3ccccc3c12	-55.8% (active)
C=C(C=O)[C@@H]1CC[C@]2(C(=O)O)CC[C@]3(C)C(CC[C@@H]4[C@@](C)(CCC#N)[C@H](C(=C)C=O)CC[C@]43C)[C@@H]12 (stereo not given in full)	79.8% (inactive)
COc1ccc(/C=C(/C(=O)N2CCN(c3ccc(C)cc3)CC2)c2cc(OC)c(OC)c(OC)c2)cc1N	29.6% (inactive)
Nc1ccc(-c2cc3c(Nc4ccc(OCc5cccc(F)c5)c(Cl)c4)ncnc3s2)cc1	14.2% (inactive)
CCCCCCCCCCCC(c1ccccc1)[N+](C)(C)C (stereo not given)	-45.6% (active)
COc1cc(C)ccc1C(=O)c1ccc(C)cc1OC	-20.3% (active)
Cc1[nH]c(-c2nc3ccccc3[nH]2)c(C)c1C(=O)N1CCc2sccc2C1	70.2% (inactive)
CNC(=O)c1cc(Oc2cccc3nc(NC(=O)Nc4ccc(F)cc4F)ccc23)ccn1	42.1% (inactive)
COc1ccc(-c2cc(/C=C/C(=O)c3ccc(N)cc3)[nH]n2)cc1	4.1% (active)
C/C(=N\Nc1nc(C)cs1)c1cc2ccccc2o1	82.6% (inactive)
CCOc1ccc2nc3cc(N)ccc3c(N)c2c1	-84.6% (active) and -33.5% (active)
N/C(=N\N=C\c1ccc2c(c1)OCO2)N/N=C\c1ccc2c(c1)OCO2	98.9% (inactive)
NC(=S)N/N=C(/C=C/c1cn(-c2ccccc2)nc1-c1ccc(Cl)cc1)c1cc2ccccc2oc1=O	52.2% (inactive)
Fc1ccccc1CSc1ncnc2nc[nH]c12	97.6% (inactive)
